High-throughput results: PubChem BioAssay, National Center for Advancing Translational Sciences (NCATS)
LmPK inhibitor – blocks Leishmania mexicana pyruvate kinase activity; Potency, µM (highest dose often 57.5 µM), for inactives: at the top dose activity change, negative = inhibition, most hits filed as inhibitors; 290,000 compounds, 0.37% hits; Q27686; purified LmPK, Kinase-Glo ATP luminescence, 1 h; also: potency is read from the fitted curve at half-maximal effect; % is scaled to controls: 0 for no effect and ±100 for the full control effect
Target sequence (Q27686 whole entry, looked up): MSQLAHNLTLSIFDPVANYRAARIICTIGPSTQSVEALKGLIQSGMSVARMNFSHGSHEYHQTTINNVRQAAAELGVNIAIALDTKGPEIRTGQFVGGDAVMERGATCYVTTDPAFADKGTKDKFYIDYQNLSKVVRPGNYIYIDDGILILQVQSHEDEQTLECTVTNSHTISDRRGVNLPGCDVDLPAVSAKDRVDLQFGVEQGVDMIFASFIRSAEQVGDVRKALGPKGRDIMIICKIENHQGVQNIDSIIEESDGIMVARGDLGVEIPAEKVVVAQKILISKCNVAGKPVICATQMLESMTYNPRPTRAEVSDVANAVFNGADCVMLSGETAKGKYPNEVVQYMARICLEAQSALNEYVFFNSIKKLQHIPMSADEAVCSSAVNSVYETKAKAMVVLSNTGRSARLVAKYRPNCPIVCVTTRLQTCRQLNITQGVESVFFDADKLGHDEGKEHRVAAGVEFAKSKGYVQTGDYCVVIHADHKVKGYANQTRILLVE
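Kinase-Glo luminescence read after 1 h RT reaction of 0.1 nM LmPK with 0.5 mM PEP and 0.1 mM ADP. Activity scaled between uninhibited and enzyme-free controls.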
Shiga toxin inh – Shiga toxin inhibition; Vero cells, Shiga toxin protein synthesis inhibition reporter; inhibition, % at 38.7 µM; 290,000 compounds, 9.2% hits; AID 2315; in the data active = inhibition mostly above about 28%, no sharp cut-off; inactive = mostly below about 43%; also: 0% is about no effect
RE007 growth inh – less growth of the S. pombe RE007 Vpr strain. S. pombe RE007 Vpr strain, BacTiter-Glo ATP luminescence, 24 h. Potency, µM (titrated, usually from 92.2 µM), inactives show at the highest dose activity change, negative = less growth, actives largely listed as inhibitors. 360,000 compounds, 0.21% hits. AID 651644; active = well fitted falling curve with a large enough effect; inconclusive = small, poorly fitted or top-dose-only effect; inactive = no such curve, though single readings can be large or run the other way; also: potency is read from the fitted curve at half-maximal effect; % is scaled to controls: 0 for no effect and ±100 for the full control effect; nearly all actives have a fitted effect of over 50% in size
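Fission yeast RE007 carrying one integrated HIV-1 vpr copy, seeded at OD 0.01 in PMG+AL medium with 23 nL pinned compound. Grown 24 h at 30 degrees; viability read by BacTiter-Glo luminescence after 5 min.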
Giardia FBPA inh – inhibitors of Giardia lamblia fructose-1,6-bisphosphate aldolase; A8B2U2; purified Giardia FBPA; Potency, µM (titrated, usually from 59.6 µM), for inactives: at the highest dose activity, negative = inhibition, usual class: inhibitors; 290,000 compounds, 0.71% hits; also: potency is read from the fitted curve at half-maximal effect; % is scaled to controls: 0 for no effect and ±100 for the full control effect; nearly all actives have a fitted effect of over 55% in size
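Giardia FBPA (40 nM reagent) was preincubated 10 min at RT with compound (up to 57.5 uM final), then substrate plus GAPDH/TPI/NAD/arsenate coupling system with diaphorase/resazurin was added; resorufin fluorescence (525/598 nm) was read after 20 min.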
TbPYK inhibitor – inhibitors of Trypanosoma brucei pyruvate kinase. TbPYK enzyme, Kinase-Glo Plus ATP luminescence, 45 min. Potency, µM (titrated, usually from 76.8 µM), for the others: at the top dose activity, negative = inhibition, usual class: inhibitors. 410,000 compounds, 0.12% hits; also: potency is read from the fitted curve at half-maximal effect; % is scaled to controls: 0 for no effect and ±100 for the full control effect; nearly all actives have a fitted effect of over 50% in size
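Quantitative HTS: titrated library compounds versus trypanosomal pyruvate kinase in TEA buffer (pH 7.2) containing KCl, MgCl2, BSA and Tween-20. Reactions were initiated with ADP, 130 uM final. Kinase-Glo Plus luminescence was read after 45 min at RT.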
CHX counter – counter-screen hit for Shiga toxin inhibitors, cycloheximide | cell reporter, cycloheximide protein synthesis inhibition counterscreen | AID 2314 | 300,000 compounds, 12% hits | max response, %; in the data active = max response mostly above about 13%, no sharp cut-off; inactive = mostly below about 14%; also: read at 38.3 µM for the half of the compounds with a filed dose; 0% is about no effect
Active calls of the source: *; ? = inconclusive; . = not tested or not shown; [ ] = remark or other dose. Many of the other results were omitted from the sample, so hits are more common in it than they were. Unless noted, calls follow the shape of the dose curve; as a rule, active = well fitted curve in the direction sought with a large enough effect; inconclusive = small, poorly fitted or top-dose-only effect, or another doubt; inactive = no such curve, though single readings can be large; an effect the other way counts as inactive or inconclusive.

SMILES	LmPK inhibitor	Shiga toxin inh	RE007 growth inh	Giardia FBPA inh	TbPYK inhibitor	CHX counter
CCOc1ccc(CN(C)CC(=O)NCc2ccccc2Cl)cc1	-3%	36*	5%	13%	-7%	12
CCN(CC)C(=O)C1=CC(c2ccc3c(c2)OCO3)=NS(=O)(=O)N1C	.	.	.	.	3%	.
O=C1C=CC(=O)N1c1ccc2ccccc2c1	.	.	2.2µM*	.	?	.
S=C(Nc1ccccc1)Nc1ccc(Br)cn1	3%	22	-5%	-1%	-6%	-2
CC(C)CC(O)(c1ccccc1)C(CN1CCOCC1)c1ccccc1 (configuration not stated)	-6%	18	1%	-27%	1%	20*
Cc1csc(SCc2nnc(-c3ccccc3Br)o2)n1	2%	78*	-21%	-1%	2%	48*
CC1=NN(C(N)=S)C(=O)C1N=Nc1cccc2ccccc12 (configuration not stated)	-8%	25	.	19%	.	13
O=C(c1ccccc1)N1CCN(CC(O)COc2cccc3ccccc23)CC1 (configuration not stated)	8%	.	2%	-21%	-2%	-1
Brc1cc2[nH]cnc2c2ccccc12	0%	-10	-20%	18µM*	-10%	5
O=C(CNc1cc(S(=O)(=O)N2CCCC2)ccc1OCC(F)(F)F)Nc1ccc(SC(F)F)cc1	2%	53	11%	-8%	4%	21*
O=c1[nH]cc(-c2ccc(Br)cc2)n1Cc1ccccc1	6%	-1	21%	12%	2%	-3
Cc1ccc(OCC(O)CN2C(=O)NC(C)(C)C2=O)cc1 (configuration not stated)	0%	-2	0%	-2%	-2%	-4
Cc1cccc(CSc2cn(CC(=O)N3CCOCC3)c3ccccc23)c1	-27%	64*	10%	-19%	-1%	42*
CO/N=C/c1ccc(Oc2ccc(C)cc2)c([N+](=O)[O-])c1	8%	64	0%	-4%	-15%	43*
O=C(Nc1ccc2c(c1)OCCO2)c1cccc(Cl)c1	1%	.	-6%	-1%	-6%	44*
Cc1nc(-c2ccc([N+](=O)[O-])cc2)sc1C(=O)O	16µM*	36	-24%	9%	-10%	20*
Cc1cc2nc(-c3cccnc3SCC(=O)NC3CC3)[nH]c2cc1C	14µM*	52*	.	?	.	23*
Cc1cccc(NC(=S)NC(=O)c2oc3ccccc3c2C)n1	5%	56*	1%	-6%	12%	38*
COc1ccc(OC)c(CNC(=O)CCc2c(C)nc3c(c2C)c(=O)n(C)c(=O)n3C)c1	.	.	.	.	0%	.
O=C1CCN(CCc2ccccc2)CCN1[C@H](CO)c1ccccc1	-5%	-4	2%	-4%	2%	-1
COc1ccc(C2/C(=C(/O)c3ccc(C)cc3)C(=O)C(=O)N2CCCN2CCOCC2)cc1 (configuration not stated)	4%	.	1%	-2%	3%	-2
C=CCN(CC=C)S(=O)(=O)c1ccc(NC(=S)NC(=O)C2CC2)cc1	0%	-4	3%	-15%	1%	-1
COc1cc(C(=O)NCCc2sc(-c3cccc(F)c3)nc2C)cc(OC)c1OC	.	.	.	.	13%	.
Cc1ccc(C)n1-n1c(C)nc2sc(-c3ccccc3)cc2c1=O	-8%	73*	-31%	6%	5%	45*
CCN(C(=O)c1cc2c(s1)-c1ccccc1OC2)c1cccc(C(F)(F)F)c1	.	.	.	.	3%	.
SMILES	LmPK inhibitor	Shiga toxin inh	RE007 growth inh	Giardia FBPA inh	TbPYK inhibitor	CHX counter
CC(C)c1ccc2nc(SCC(=O)NCC3CCCO3)c(C#N)cc2c1 (configuration not stated)	0%	71*	-26%	1%	0%	23
CC(=O)c1cccc(NC(=O)/C=C/c2ccc([N+](=O)[O-])s2)c1	-4%	96*	-7%	-3%	-4%	33*
CCOC(=O)c1ccc(OCC2c3cc(OC)c(OC)cc3CCN2C(=O)Cc2ccc(F)cc2)cc1 (configuration not stated)	.	.	.	.	-10%	.
NC(=O)Oc1ccc(Cc2ccccc2)cc1	.	.	.	.	2%	.
O=C(NOC(=O)c1c(F)cccc1Cl)c1ccc(Cl)c(Cl)c1	2%	46*	5%	1%	0%	30*
Cc1ccc(N(CC(=O)NC(C)C)C(=O)CCC(=O)Nc2nccs2)c(C)c1	-2%	-2	-5%	-9%	-9%	28*
CSc1ccccc1OCc1cc(C(=O)NC2CCc3ccccc32)no1 (configuration not stated)	0%	9	0%	-6%	-20%	9
Cc1ccc(Cl)cc1NC(C#N)c1ccccc1 (configuration not stated)	4%	-3	0%	-1%	10%	-2
CCN1CCN(c2ccc(NC(=O)c3cccc(F)c3)cc2Cl)CC1	-1%	97*	-15%	-4%	2%	18*
Cc1cccc(N=c2oc3cc(O)ccc3cc2C(N)=O)c1	3%	39*	-12%	6%	-1%	27*
CC(=O)c1ccc(NC(=O)c2cc(-c3ccc(Cl)c(Cl)c3)on2)cc1	.	.	.	.	2%	.
Cc1ccc(-n2[nH]c(C)c(C=NCc3ccncc3)c2=O)cc1	-14%	53*	-30%	2%	5%	39*
O=C(Oc1ccc(Cl)c2cccnc12)N1CCCCC1	3%	35	-6%	0%	-16%	12
O/N=C/c1cn(-c2ccc(Cl)cc2)nn1	-5%	49	-13%	7%	0%	37*
C/C(=N/NS(=O)(=O)c1ccccc1)c1ccc(NC(=O)C2CC2)cc1	-1%	30	27%	5%	4%	2
Fc1ccc(-c2nnn(Cc3ccc(F)cc3Cl)n2)cc1	-1%	105*	-10%	4%	-2%	24*
Cn1c(-c2ccc(Br)o2)nc2cc(Br)ccc21	-25%	104*	-8%	0%	?	52*
CCN(/C(N)=N/c1nc(C)cc(C)n1)c1ccccc1	0%	20	-8%	-26%	3%	13*
O=C(NCCc1c[nH]c2ccccc12)C(=O)Nc1ccccc1	7%	83	-3%	0%	4%	29*
